Test results: PubChem BioAssay AID2284350 (EPA ToxCast)
Records with an inconclusive call do not appear. Active and inactive are the calls of the source. The calls were made as follows: active = hit-call score of the fitted dose curve at least 0.9, where 1 is the maximum; inconclusive = response in the unintended direction; inactive = score below 0.9.

These compounds were tested on zebrafish Peroxisome Proliferator-activated Receptor alpha (PPARa), gene 563298 (assay: ATG_zfPPARa_EcoTox2: Attagene TRANS-FACTORIAL EcoTox-2 HepG2 Assay for zebrafish Peroxisome Proliferator-activated Receptor alpha (PPARa)).
Protocol: ATG_EcoTox2 is a cell-based, multiplexed assay created by modifying the existing Attagene TRANS-FACTORIAL system to include a panel of nuclear receptors from some or all the following species: human (Homo sapiens), african clawed frog (Xenopus laevis), rainbow trout (Oncorhynchus mykiss), japanese medaka (Oryzias latipes), and zebrafish (Danio rerio). The ECOTOX2-FACTORIAL format uses HepG2, a human liver cell line, with measurements taken at 24 hours after chemical dosing in a 24-well plate. ATG_zfPPARa_EcoTox2 is one of 29 assay components calculated in the ATG_EcoTox2 assay. It is designed to make measurements of mRNA induction, a form of inducible reporter, as detected with fluorescence intensity signals by Reverse transcription polymerase chain reaction (RT-PCR) and Capillary electrophoresis technology.The assay endpoint ATG_zfPPARa_EcoTox2 was analyzed in the positive analysis fitting direction relative to DMSO as the negative control and baseline of activity. Using a type of inducible reporter, measures of mRNA for gain-of-signal activity can be used to understand the reporter gene at the transcription factor-level as they relate to the gene PPARa. Furthermore, this assay endpoint can be referred to as a primary readout, because this assay has produced multiple assay endpoints where this one serves a reporter gene function. To generalize the intended target to other relatable targets, this assay endpoint is annotated to the nuclear receptor intended target family, where the subfamily is non-steroidal.
Human liver HepG2 cells are transiently transfected with multiple reporter transcription units (MRTUs) in 6-well plates using FuGene 6 reagent (Roche; 3 ml FuGene/1 mg DNA). The MRTU constructs are regulated by a cis-regulating element (promoter). Each RTU expresses a GAL4-UAS that regulates the transcription of a nearby target reporter gene sequence. A major difference between the CIS and TRANS system is that in CIS activities of endogenous TFs are measured, whereas the TRANS assay evaluates changes in activities of exogenous, chimeric NR-Gal4 proteins. […] At the end of 24 hour incubation, total RNA was isolated using TriZol reagent (Invitrogen). The isolated RNA is then reverse-transcribed using oligo(dT) primer and Mo-MLV reverse transcriptase (Invitrogen) with DNAse I (Ambion) treatment for 30 min. The one-tenth of the produced cDNA was amplified by PCR using Taq DNA polymerase (Invitrogen) and two reporter sequence-specific primers. The PCR products were fluorescently labeled by primer extension with 6-arboxyfluorescein (6-FAM) 5'-labeled reporter sequence-specific primer (2 min at 95 C, 20 s at 68 C and 10 min at 72 C) and these products were digested with 5U of HpaI (New England Biolabs) for 2h at 37 C. The fragments were purified using Qiaquick PCR columns (Qiagen), analyzed on an ABI 3130xL genetic analyzer (Applied Biosystems) with peak positions identified by using a set of X-rhodamine (ROX)-labeled MapMarker1000 molecular weight standards (BioVentures). The raw capillary electrophoresis data was processed using Attagraph software (Attagene).

| Structure (SMILES) | outcome | AC50 |
| --- | --- | --- |
| Cc1c(C)c2c(c(C)c1O)CCC(C)(COc1ccc(CC3SC(=O)NC3=O)cc1)O2 (configuration not stated) | inactive | – |
| CN(CCOc1ccc(CC2SC(=O)NC2=O)cc1)c1ccccn1 (configuration not stated) | inactive | – |
| Cc1cccc(Nc2cc(Cl)nc(SCC(=O)O)n2)c1C | – | 8.62 µM (active) |
| CC(c1cc2ccccc2s1)N(O)C(N)=O (configuration not stated) | inactive | – |
| CC(C)(Oc1ccc(CCNC(=O)c2ccc(Cl)cc2)cc1)C(=O)O | – | 21.6 µM (active) |
| CC(C)(Oc1ccc(C2CC2(Cl)Cl)cc1)C(=O)O (configuration not stated) | – | 71.9 µM (active) |
| CC(C)(Oc1ccc(Cl)cc1)C(=O)O | inactive | – |
| C[C@@H]1C[C@H]2[C@@H]3CCC4=CC(=O)C=C[C@]4(C)[C@@]3(F)[C@@H](O)C[C@]2(C)[C@@]1(O)C(=O)COP(=O)(O)O | inactive | – |
| CC(C)OC(=O)C(C)(C)Oc1ccc(C(=O)c2ccc(Cl)cc2)cc1 | inactive | – |
| Cc1nc(-c2ccc(C(F)(F)F)cc2)sc1C(=O)NCc1ccc(OC(C)(C)C(=O)O)cc1 | – | 0.0769 µM (active) |
| C=C(c1ccc(C(=O)O)cc1)c1cc2c(cc1C)C(C)(C)CCC2(C)C | inactive | – |
| Cc1ccc(C)c(OCCCC(C)(C)C(=O)O)c1 | – | 73.6 µM (active) |
